We go through 64 compounds from PubChem BioAssay AID777 (Sanford-Burnham Center for Chemical Genomics, 2007).

Out of some 96,000 compounds screened, about 19,000 (20%) were called active. These entries were drawn from the full list. Values without a mark were called inactive.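 How the source made its calls: active means blocking of liver enzyme CYP2C9 beyond about 50% at 5 µM (limit read from the data); inactive means the rest.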

In the test the target is Cytochrome P450 2C9 (Homo sapiens) (UniProt P11712). The test is described as follows: blockers of cytochrome P450 2C9 activity – biochemical, luminescence, ADME assay, primary screen (AID 777). The conditions noted are these: CYP2C9 Supersomes, luciferin-H conversion, at 5 µM, hits give high values.
Sequence of Cytochrome P450 2C9 (Homo sapiens) (P11712 whole entry, looked up): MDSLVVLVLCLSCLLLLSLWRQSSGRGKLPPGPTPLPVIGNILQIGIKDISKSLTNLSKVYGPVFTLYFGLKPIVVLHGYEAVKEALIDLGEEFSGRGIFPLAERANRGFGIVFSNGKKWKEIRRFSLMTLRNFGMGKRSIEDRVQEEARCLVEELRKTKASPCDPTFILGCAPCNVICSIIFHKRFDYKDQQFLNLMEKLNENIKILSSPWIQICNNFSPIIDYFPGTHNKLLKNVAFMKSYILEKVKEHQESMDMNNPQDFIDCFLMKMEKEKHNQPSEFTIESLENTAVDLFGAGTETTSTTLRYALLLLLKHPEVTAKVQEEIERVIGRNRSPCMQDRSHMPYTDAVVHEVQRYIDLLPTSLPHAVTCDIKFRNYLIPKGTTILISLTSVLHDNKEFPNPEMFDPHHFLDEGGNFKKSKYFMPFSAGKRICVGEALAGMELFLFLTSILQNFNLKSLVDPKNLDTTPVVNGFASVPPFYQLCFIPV
Usually inhibition stands for the relative decrease from the control value, in per cent. Turning to `O=c1cccc(-c2ccc(Br)cc2)o1`, the inhibition was -19.8%.

For the compound `COc1cccc(-c2cc(C(=O)N/N=C/c3ccc(OC)c(COC(C)=O)c3)c3ccccc3n2)c1`, the inhibition was 84.3% (active).

For `CCn1cc(C(=O)NCc2ccc3c(c2)OCO3)c2cc(OC)c(OC)cc2c1=O`, the inhibition was 31.5%.

For the compound `O=S(=O)(c1cccc(-c2nnc(SC(F)F)n2-c2ccccc2)c1)N1CCCCC1`, the inhibition is 21.2%.

For `CCOC(=O)c1sc(=S)n(-c2cccc(OC)c2)c1N`, the inhibition was -20.4%.

Turning to `CCOCCCN1C(=O)CN(C2CCCCC2)C(=O)C1c1ccc(OCC)c(OC)c1` (centres undefined), the inhibition was 15.3%.

Regarding `Cc1ccc(SCC(=O)c2sc(-c3ccccc3)nc2C)cc1`, the inhibition was 83.6% (active).

For the compound `COC(=O)c1ccc(CSc2nc3cc(Cl)ccc3o2)cc1`, the inhibition is -7.6%.

Consider `CCCn1c(C)cc(C(=O)COC(=O)c2c(C)nn(-c3ccccc3)c2C)c1C`, for which the inhibition is -31.1%.

For `N#Cc1c(N)nc2c3c(sc(=N)c2c1N)NC(=O)CC3c1ccccc1Cl` (centres undefined), the inhibition is 8.6%.

`N#Cc1c2c(c(N3CCN(CCO)CC3)n3c1nc1ccccc13)CCCC2`: the inhibition was 58.2% (active).

In the case of `COc1ccccc1C(=O)N1CCNC(=O)C1CC(=O)Nc1ccc(Cl)cc1` (centres undefined), the inhibition is 27.9%.

As for `O=c1ccn(Cc2ccccc2Cl)cc1`, the inhibition is -5.8%.

`c1cc(-n2cnnn2)ccc1NC1=NCCC1`: the inhibition is -26.8%.

Turning to `C=C(C)COc1ccc(-c2n[nH]c(C)c2-c2ccccc2)c(O)c1`, the inhibition is 26.2%.

`O=C(O)c1cccnc1NC1CCCC1`: the inhibition is 4.1%.

As for `COC(=O)c1ccccc1Sc1c(/C=N/OCc2ccc(Cl)cc2)c(C(F)(F)F)nn1C`, the inhibition was 89.6% (active).

As for `CC1(C)Oc2ccc3ccc(=O)oc3c2/C(=C/NCCO)C1=O`, the inhibition was 4.1%.

Consider `Cc1csc(NC(=O)C2CCCN2C(=O)OCC(C)C)n1` (centres undefined), for which the inhibition is 21.7%.

Regarding `CCOc1cc(-c2noc(CCC(=O)N3CCOCC3)n2)ccc1OC`, the inhibition is -11.7%.

As to `C=CCn1c(=S)[nH]c2nc3c(cc2c1=O)COC(C)(C)C3`, the inhibition is 31.2%.

With `Cc1nnc(SCC(=O)N2CCN(c3ccccc3)CC2)n1-c1ccccc1`, the inhibition is 1.8%.

In the case of `O=C(CN1CCSCC1)N/N=C/c1ccc(F)cc1F`, the inhibition is 7.6%.

For the compound `Cc1nn(-c2ccccc2)c2c1C(=O)NC(=O)C(C)(C)C2`, the inhibition is 14.9%.

On to `O=C(NCCCCCCCCCNC(=O)C(F)(F)F)C(F)(F)F`, for which the inhibition is 11.2%.

Take `CCCC(=O)Nc1ccccc1N1CCN(C(=O)c2ccccc2)CC1`: the inhibition was 35.7%.

As for `O=C(CSc1nc(-c2ccco2)cc(C(F)(F)F)n1)NCc1cccs1`, the inhibition is 7.6%.

Take `O=C(Nc1nnc(CCOCCOCCc2nnc(NC(=O)c3ccco3)s2)s1)c1ccco1`: the inhibition is 19.4%.

Regarding `CC1=CC(=O)C=CC1(C)C(Cl)(Cl)Cl` (centres undefined), the inhibition was -5.7%.

`Cc1cc(C(=O)COC(=O)CCCN2C(=O)c3ccccc3C2=O)c(C)n1C`: the inhibition is -21.1%.

For the compound `CCCCNC(=O)CCn1c(=S)[nH]c2cc3c(cc2c1=O)OCO3`, the inhibition is 36.3%.

For the compound `Cn1c(=O)c2c(n(Cc3ccccc3)c1=O)NC(=O)C2CC(=O)N1CCc2ccccc2C1` (centres undefined), the inhibition is -4.4%.

`CCN1CCCC1CNC(=O)Cn1cnc2ccc(S(=O)(=O)N3CCC(C)CC3)cc2c1=O` (centres undefined): the inhibition is 7.3%.

Turning to `O=C(CSCc1ccccc1Cl)NNC(=O)c1ccccc1`, the inhibition is -1.6%.

For `CCOC(=O)Nc1ccc2c(c1)N(C(=O)CN1CCN3CCCC3C1)c1ccccc1CC2` (centres undefined), the inhibition is 0.1%.

As for `C#CCSc1nnc(-c2sc3ccccc3c2Cl)o1`, the inhibition is 26.7%.

Take `Cc1ccccc1-c1ccc(Nc2ccc(C(=O)N3CCOCC3)cc2)nn1`: the inhibition was 34.1%.

Regarding `O=C(Oc1ccc(-c2nc(-c3ccccn3)no2)cc1)c1ccccc1`, the inhibition was 87.2% (active).

As to `CCN1CCN(C(c2cccnc2)c2cc(Cl)c3cccnc3c2O)CC1` (centres undefined), the inhibition was 29.8%.

On to `CCOCCOCCC(C(=O)O)P(=O)(c1ccccc1)c1ccccc1` (centres undefined), for which the inhibition is -7.7%.

`Cn1nnnc1SCc1cc(=O)[nH]c2ccccc12`: the inhibition was 14.5%.

Take `CCNC(=S)Nc1cccc(Cl)c1C`: the inhibition is 16%.

For the compound `CCCCOC(=O)NCN1C(=O)C2C3C=CC(C3)C2C1=O` (centres undefined), the inhibition was -5.7%.

For `O=C(CSc1nnc(-c2ccco2)n1CC1CCCO1)c1ccccc1` (centres undefined), the inhibition is -3.9%.

For the compound `CSc1nnc2c(n1)OC(c1cn(C)c3ccccc13)N(C(C)=O)c1ccccc1-2` (centres undefined), the inhibition is 1.6%.

Consider `COc1cc(Cl)c(C)cc1NC(=O)CSc1nnc(-c2cccnc2)n1Cc1ccco1`, for which the inhibition was 72.4% (active).

On to `Cc1cccc2cc(C#N)c(N3CCCC3)nc12`, for which the inhibition was -2.2%.

Consider `CC(Oc1ccc(Cl)cc1Cl)C(=O)/C=C/N(C)C` (centres undefined), for which the inhibition is 23%.

In the case of `COc1cc(C2C(C(=O)OCCC#N)=C(C)NC3=C2S(=O)(=O)c2ccccc23)cc(OC)c1OC` (centres undefined), the inhibition was 50.9% (active).

In the case of `COc1ccc(-n2c(SC)nc(O)cc2=O)cc1`, the inhibition is -81.1%.

With `COc1ccc(NCc2nnc(SCc3ccccc3)n2-c2ccc(OC)cc2)cc1`, the inhibition is 59.6% (active).

Consider `CCC(=O)Nc1ccccc1N1CCN(S(C)(=O)=O)CC1`, for which the inhibition is -0.9%.

Consider `COc1ccc(C(=O)c2c(C)oc3cc([N+](=O)[O-])c(O)c([N+](=O)[O-])c23)cc1`, for which the inhibition was 79.8% (active).

Regarding `CCOC(=O)c1ccc(-n2c(C)nc3c(cnn3-c3ccccc3C)c2=O)cc1`, the inhibition is -2.7%.

Regarding `CCOc1ccc(Cn2nnc(C(=O)Nc3ccc(OC)cc3OC)c2N)cc1`, the inhibition is -86.9%.

As for `COc1ccc(OC)c2c(N)c(C#N)c(C(F)(F)C(F)(F)F)nc12`, the inhibition is -0.2%.

Take `CC1(C)CC(=O)NC=C(c2ccccc2)C1`: the inhibition was 11.5%.

For the compound `COCCCN1C(=O)c2ccc(C(=O)Nc3ccc(OC)cc3OC)cc2C1=O`, the inhibition was 39.4%.

In the case of `CCCCN(C)C(=O)C1CCN(Cc2ccccn2)CC1`, the inhibition is 19.6%.

As to `Cc1nc2ccccc2c(=O)n1CCCn1ccnc1`, the inhibition is 39.8%.

For the compound `Cc1ccc(S(=O)(=O)c2nc(NCCCn3ccnc3)sc2Cl)cc1`, the inhibition is 98.1% (active).

Take `CCN1CCCC1Cn1cnc2c([nH]c3cc(OC)ccc32)c1=O` (centres undefined): the inhibition was 2%.

For `CC(C(=O)O)N1C(=O)c2cccc3cccc1c23` (centres undefined), the inhibition is -6.4%.

As to `NC(=O)c1nsc(C(=O)N(CC(=O)NCc2ccc(F)cc2)Cc2ccco2)c1N`, the inhibition was 20.6%.
